The list is not random: actives were taken first. Their share in the collection is about 21%.
Pf growth 96h: inhibits malaria parasite growth, 96 h | P. falciparum luciferase reporter growth, 96 h | Potency, µM (top dose mostly 28.7 µM), inactives show at the top dose activity change, negative = inhibition, usual class: inhibitors | 6.9% of 320,000 active | AID 504834; also: potency is read from the fitted curve at half-maximal effect; % is scaled to controls: 0 for no effect and ±100 for the full control effect
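Parasite growth measured via integrated firefly luciferase reporter in P. falciparum. Infected erythrocytes at 2% hematocrit, 0.05% parasitemia final were treated 96 hours at 37 C under 5% CO2, and luminescence was read.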
Shiga inhibitor: blocks Shiga toxin action in Vero cells; AID 2315; Vero cells, Shiga toxin protein synthesis inhibition reporter; inhibition, % at 38.7 µM; 9.2% of 290,000 active; in the data active = inhibition mostly above about 28%, no sharp cut-off; inactive = mostly below about 43%; also: 0% is about no effect
Cycloheximide cs: affects cycloheximide protein synthesis inhibition readout, counter-screen | max response, % | 12% of 300,000 active | cell reporter, cycloheximide protein synthesis inhibition counterscreen | AID 2314; in the data active = max response mostly above about 13%, no sharp cut-off; inactive = mostly below about 14%; also: read at 38.3 µM for the half of the compounds with a filed dose; 0% is about no effect
Pf growth 48h: P. falciparum growth inhibition at 48 hours (one generation) | Potency, µM (titrated, usually from 28.7 µM), for the others: top-dose activity change, negative = inhibition, usual class: inhibitors | AID 504832 | P. falciparum luciferase growth in erythrocytes, 48 h | 5.9% of 310,000 active; also: potency is read from the fitted curve at half-maximal effect; % is scaled to controls: 0 for no effect and ±100 for the full control effect
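Luciferase-expressing parasites in RBCs, 2% Hct / 0.1% parasitemia final; RPMI 1640 + 0.5% Albumax; 37 C, 5% CO2, one generation; luminescence read-out, lower signal = inhibition.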
NS1 function inh: blocks influenza NS1 protein function. Potency, µM (series often up to 46.1 µM), for the others: at the top dose activity, positive = more growth. 0.4% of 270,000 active. AID 2326; calls by dose curve; also: potency is read from the fitted curve at half-maximal effect; actives are rising curves; nearly all actives have a fitted effect of over 50% in size
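S. cerevisiae expressing influenza A NS1, grown in glucose, washed, then diluted 1:100 into pH 6.0 -URA galactose medium with 23 nl compound. Growth recovery read as OD600; NS1-free strain serves as control.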
Active calls of the source: *. Unless noted, calls follow the shape of the dose curve; as a rule, active = well fitted inhibition curve with a large enough effect; inconclusive = small, poorly fitted or top-dose-only effect, or another doubt; inactive = no such curve, though single readings can be large or run the other way.

Results for Cc1ccc(CN2CCN(/N=C/c3cc(Br)cc(Br)c3O)CC2)c(C)c1 ?
Pf growth 96h: -17.8%; Shiga inhibitor: 12.5; Cycloheximide cs: -0.9; Pf growth 48h: 10.1%; NS1 function inh: -3.9%

How did O=C(CN1CCN(c2ccc(Cl)cc2[N+](=O)[O-])CC1)N1CCOCC1 do in these assays?
Pf growth 96h: 7.7%; Shiga inhibitor: -11.7; Cycloheximide cs: -2.3; Pf growth 48h: -28.8%; NS1 function inh: 6.0%

What do the screens show for `Cc1ccc(C(=O)NN2C(=O)C3C4C=CC(C4)[C@@H]3C2=O)cc1` (some centres not stated)?
Pf growth 96h: 81.6%; Shiga inhibitor: 33.2; Cycloheximide cs: 11.9; Pf growth 48h: 1.85µM*; NS1 function inh: 1.0%

How did Cc1ccccc1CC1(CO)CCCN(Cc2cn[nH]c2-c2ccccc2)C1 (configuration not stated) do in these assays?
Pf growth 96h: -8.8%; Shiga inhibitor: -7.4; Cycloheximide cs: -1.6; Pf growth 48h: inconclusive; NS1 function inh: -3.1%

How did O=C1N/C(=N/NC(=O)c2cccc3ccccc23)S/C1=C\c1ccccc1OCc1ccccc1 do in these assays?
Pf growth 96h: inconclusive; Shiga inhibitor: -6.6; Cycloheximide cs: -2.0; Pf growth 48h: -0.3%; NS1 function inh: 4.6%

How did Cc1ccccc1Nc1nc(N)nc(COC(=O)c2ccccc2)n1 do in these assays?
Pf growth 96h: 470.9%; Shiga inhibitor: 78.9*; Cycloheximide cs: 81.5*; Pf growth 48h: 190.7%; NS1 function inh: -5.9%

How did CCCc1nc(SCc2ccccc2Cl)n[nH]1 do in these assays?
Pf growth 96h: -17.3%; Shiga inhibitor: 23.2; Cycloheximide cs: 23.7*; NS1 function inh: -69.4%

Results for ClC1(Cl)CC1CSc1nc2ccccc2[nH]1 (configuration not stated) ?
Pf growth 96h: inconclusive; Shiga inhibitor: 60.5; Cycloheximide cs: 42.4*; Pf growth 48h: 58.9%

What do the screens show for `O=C(c1ccc(-c2ccccc2)cc1)N1CCCC1`?
Pf growth 96h: 58.6%; Shiga inhibitor: 53.2; Cycloheximide cs: 13.7; Pf growth 48h: 64.1%; NS1 function inh: -53.8%

What do the screens show for `Clc1ccc(/C=C/c2ncc3ccccn23)cc1`?
Pf growth 96h: 0.0%; Shiga inhibitor: 83.4*; Cycloheximide cs: 32.6*; Pf growth 48h: 28.0%; NS1 function inh: -32.2%

What do the screens show for `CCC1(CC)N([O-])C(C)=C(c2ccccc2)[N+]1=O`?
Pf growth 96h: 42.5%; Shiga inhibitor: -4.1; Cycloheximide cs: -3.1; Pf growth 48h: 0.6%; NS1 function inh: -16.6%

What do the screens show for `CCCC/C(O)=C1\C(=O)CCCC1=NCCc1c(C)[nH]c2ccc(OC)cc12`?
Pf growth 96h: 3.4%; Shiga inhibitor: -2.9; Cycloheximide cs: -2.4; Pf growth 48h: inconclusive; NS1 function inh: 4.7%

What do the screens show for `CCCCCCCCCCCCOCCOCCOCCOCCOCCOCCOCCOCCOCCO`?
Pf growth 96h: 10.7µM*; Shiga inhibitor: 5.5; Cycloheximide cs: -1.4; Pf growth 48h: inconclusive

What do the screens show for `CCOc1ccc(-c2nc(CSCC(=O)NCc3ccco3)c(C)o2)cc1`?
Pf growth 96h: 13.1µM*; Shiga inhibitor: 10.7; Cycloheximide cs: -3.3; Pf growth 48h: inconclusive; NS1 function inh: -8.5%

Results for CC(/C=C/c1ccco1)=N\NC(=O)c1cccc(Cl)c1 ?
Pf growth 96h: inconclusive; Shiga inhibitor: 29.2; Cycloheximide cs: 34.8*; Pf growth 48h: inconclusive; NS1 function inh: -1.6%

How did Cc1cccc(CNC(=O)Cn2ccc3cc(S(=O)(=O)N4CCCC4)ccc32)c1 do in these assays?
Pf growth 96h: inconclusive; Shiga inhibitor: -3.0; Cycloheximide cs: -2.4; Pf growth 48h: -16.3%; NS1 function inh: 6.7%

Compound activity as filed in PubChem.
